This is an account of results in PubChem BioAssay (Tox21).

Results filed as inconclusive are left out. Where a call stands in place of a potency, no number is given. Activity calls are given as the source filed them. Calls follow the shape of the dose curve; as a rule, active = well fitted cell-killing curve with a large enough effect in the repeat runs; inconclusive = weak or mixed curves, or effect the other way; inactive = flat fitted curve, though single readings scatter.

A short description of this assay: qHTS assay to identify small molecule agonists of the constitutive androstane receptor (CAR) signaling pathway - cell viability counter screen (AID 1224836). Also: nearly all actives have a fitted effect of over 45% in size. To be noted: HepG2-CYP2B6-hCAR viability, CellTiter-Fluor, 23 h, PK11195 added to every well; series mostly up to 92.4 µM; viability change, negative = cytotoxic: at the top concentration. From the text: U.S. Tox21 Program National Center for Advancing Translational Sciences [NCATS] NIH Chemical Genomics Center [NCGC] U.S. Environmental Protection Agency [EPA] National Institutes of Environmental Health Sciences [NIEHS] National Toxicology Program [NTP] U.S. Food and Drug Administration [FDA] Tox21 Assay Overview: The constitutive androstane receptor (CAR) is a nuclear receptor which regulates multiple drug metabolizing enzymes (DMEs) and transporters. Activating CAR will generally increase the transcription and subsequent translation of CYP2B6 and CYP3A4. These two DMEs represent about 50% of the drug metabolizing potential in the body. […] Recently, there have also been studies performed indicating CARs role in energy metabolism and cancer therapy. Therefore, inducing CARs activity could have a potential effect on diabetes and cancer. Identifying environmental toxins and compounds which modulate CAR, through the use of the Tox21 10K compound collection, will be an important step in determining the toxicity and potential therapeutic effects these factors will have on the human body. To differentiate true CAR agonists from cytotoxic substances, the assay is multiplexed with a cell viability assay.
Tox21 Assay Protocol Summary: A double-stable (hCAR and CYP2B6-2.2kb) transfected cell line, derived from human hepatoma (HepG2) cells, was utilized for the duration of the quantitative high-throughput screens. The HepG2-CYP2B6-hCAR cells were dispensed at 2500 cells/4 uL/well in 1536-well white solid bottom plates using a Multidrop Combi. After the assay plates were incubated at 37 C/5% CO2 for 4 hrs, 23 nL of compounds at 15 concentrations (from 5-48 columns) or positive control (from 1 to 4 columns) were transferred to the assay plates using a Pintool station. One uL of PK11195 (final concentration = 0.75 uM) was added, using a Flying Reagent Dispenser, inside each well. After a 23 hr incubation period at 37 C/5% CO2, 1 uL of CellTiter-Fluor reagent was added into each well of the assay plates using a Flying Reagent Dispenser. The fluorescence intensity in the plates was then measured using a ViewLux plate reader.
(In general: Quantitative high-throughput screening tests each substance at several concentrations.)
For the molecule `C=CCO`, the Potency entry was “inactive”.
For `Nc1ccc(Br)cc1`, the “viability change, negative = cytotoxic” value was -6.59% (inactive).
As to `CN(C)CCO`, the Potency entry is “inactive”.
For the molecule `Cc1ccc(N)cc1N`, the Potency result is “inactive”.
Same read-out and setting: then `ClCCBr`, with “inactive”; and `CCOP(=S)(OCC)Oc1cnc2ccccc2n1`, with “inactive”.
The same measure, in the same setting: next, `CCC[CH2][Sn]([Cl])([Cl])[Cl]`: “inactive”; `CC1C=[C-]C=C1.[C-]#[O+].[C-]#[O+].[C-]#[O+].[Mn]`: “inactive”.
For `COP(N)(=O)SC` (stereo not given), the Potency entry is “inactive”.
Take `CC(C)C#N`: the Potency entry was “inactive”.
On the same count and under the same terms, then `Clc1cccc(Cl)c1Cl`, with “inactive”; and `CCN(CC)CCO`, with “inactive”; and `CCCN(CCC)N=O`, with “inactive”.
Consider `CCOP(OCC)OCC`, for which the Potency entry was “inactive”.
Same read-out and setting: then `Cc1ccc(N)cc1Cl`, with “inactive”.
Still for that read-out and setting: then `CCCCN(CCCC)SN(C)C(=O)Oc1cccc2c1OC(C)(C)C2`, with “inactive”.
Same read-out and setting: then `Nc1ccc(Cc2ccc(N)cc2)cc1`, with “inactive”; and `COC(=O)NC(=S)Nc1ccccc1NC(=S)NC(=O)OC`, with “inactive”; and `CC(C)(C)OOC(=O)c1ccccc1`, with “inactive”.
In the case of `CCOC(=O)c1ccccc1C(=O)OCC`, the Potency result was “inactive”.
Still for that read-out and setting: then `OCCN(CCO)CCO`, with “inactive”; and `Cc1cc(-c2cc(C)c(N)c(C)c2)cc(C)c1N`, with “inactive”; and `CCNc1nc(NC(C)(C)C)nc(SC)n1`, with “inactive”.
Turning to `COc1ccc2c3c1O[C@H]1[C@@H](O)C=C[C@H]4[C@@H](C2)N(C)CC[C@@]341`, the “viability change, negative = cytotoxic” value is -6.35% (inactive).
For the molecule `C1CC2OC2CC1C1CO1` (stereo not given), the Potency result was “inactive”.
On the same count and under the same terms, next, `CC(C)OC(=O)Nc1ccccc1`: “inactive”; `CCc1cccc(C)c1N(C(=O)CCl)C(C)COC` (stereo not given): “inactive”; `BrCCBr`: “inactive”.
The same measure, in the same setting: next, `COC(=O)NS(=O)(=O)c1ccc(N)cc1`: “inactive”; `[O-][Cl+2]([O-])O`: “inactive”; `CC(C)C1(C)N=C(c2nc3ccccc3cc2C(=O)O)NC1=O` (stereo not given): “inactive”.
With `Cc1cccc([N+](=O)[O-])c1`, the Potency result was “inactive”.
Turning to `Cc1ccccc1O`, the Potency result was “inactive”.
On the same count and under the same terms, next, `Clc1ccc(Cl)cc1`: “inactive”.
Same read-out and setting: then `CCCCCOC(=O)c1ccccc1C(=O)OCCCCC`, with “inactive”; and `O=C(NC(=O)c1c(F)cccc1F)Nc1cc(Cl)c(OC(F)(F)C(F)C(F)(F)F)cc1Cl` (stereo not given), with “inactive”; and `CC(C)=C[C@@H]1[C@@H](C(=O)OCc2coc(Cc3ccccc3)c2)C1(C)C`, with “inactive”.
On the same count and under the same terms, next, `CC(C#N)CCC#N` (stereo not given): “inactive”; `O=c1[nH]c(=O)[nH]c(=O)[nH]1`: “inactive”; `Cc1cc(Cl)ccc1O`: “inactive”.
